Measurements as given in PubChem BioAssay.
Active and inactive are the calls of the source.

Columns and labels:
[1] = test system: Plasmodium falciparum Sir2 (PF13_0152, Sir2A); assay: Plasmodium falciparum Sir2A binding compounds – biochemical, small-molecule microarray, 635 nm fluorescence, primary screen (AID 1098); conditions: fluorescence 635 nm, higher = more signal;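 note: score merges spot fluorescence intensity with its signal-to-noise ratio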
[2] = probe aDKK1 binding to arrayed compounds – biochemical, biotinylated probe, 635/667 nm fluorescence, primary screen (AID 1099); conditions: small-molecule microarray, higher = more signal;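 note: score merges 667nm spot fluorescence with signal to noise across triplicate slides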
[3] = probe aCHRDL2 binding to arrayed compounds – biochemical, biotinylated probe, 635/667 nm fluorescence, primary screen (AID 1100); conditions: small-molecule microarray, higher = more signal
[4] = change in splice reporter luminescence, either direction, cell-based, HEK293, spliceosome inhibition project, primary screen (AID 1101); conditions: HEK293 splicing luciferase reporter, 24 h, higher = more signal, called active from +8 up or from −8 down;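 note: HEK293 cells carrying a splicing-competent luciferase reporter gene; test concentration not given here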
[5] = target: Fibroblast growth factor 10 (Homo sapiens) (UniProt O15520); assay: compounds binding fibroblast growth factor 10 – biochemical, small-molecule microarray, 635 nm fluorescence, primary screen (AID 1102); conditions: FGF10 binding, fluorescence 635 nm, higher = more signal
[6] = test system: glycogen synthase kinase-3 (GSK3A per assay name; protocol says GSK3B); assay: compounds binding glycogen synthase kinase-3 – biochemical, small-molecule microarray, 635 nm fluorescence, GSK3A, primary screen (AID 1103); conditions: fluorescence 635 nm, higher = more signal; note: the record names both GSK3A and GSK3B
[7] = target: Epidermal growth factor receptor (Homo sapiens) (UniProt P00533); assay: compounds binding epidermal growth factor receptor – biochemical, small-molecule microarray, 635 nm fluorescence, primary screen (AID 1104); conditions: EGFR binding, higher = more signal;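 note: score merges 667 nm emission intensity with spot signal to noise over triplicate slides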
[8] = target: Follistatin-related protein 3 (Homo sapiens) (UniProt O95633); assay: compounds binding follistatin-related protein 3 – biochemical, small-molecule microarray, 635 nm fluorescence, primary screen (AID 1105); conditions: FSTL3 binding, higher = more signal;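 note: score merges emission near 667 nm and signal to noise per printed spot across three slides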
[9] = target: Dickkopf-related protein 1 (Homo sapiens) (UniProt O94907); assay: small molecules binding DKK1 protein – biochemical, small-molecule microarray, 635 nm fluorescence scan, primary screen (AID 1106); conditions: higher = more signal;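 note: score merges emission near 667 nm with signal to noise over three replicate slides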
[10] = test system: Inhibin beta A chain (activin A); assay: small molecules binding activin A – biochemical, small-molecule microarray, 635 nm fluorescence scan, primary screen (AID 1107); conditions: INHBA, higher = more signal;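 note: mouse activin A protein probed at 4.33 µg/mL on printed slides; score merges bound-protein fluorescence near 667 nm with spot signal-to-noise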
[11] = test system: Human papillomavirus type 1a protein E7 (residues 44-93); assay: small molecules binding HPV E7 44-93 – biochemical, small-molecule microarray, residues 44-93, 635 nm fluorescence, primary screen (AID 1108); conditions: fluorescence 635 nm, higher = more signal;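 note: E7 fragment applied at 1 µg/mL in TBST for 1 h at 4 C; score combines spot fluorescence with its signal to noise ratio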
[12] = hepatitis C replication reporter changes, two-sided – Huh7 cells, luciferase reporter, HCV replication inhibitor project, primary screen (AID 1109); conditions: Huh7 HCV replicon luciferase reporter, 48 h; higher = more signal;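 note: huh7 hepatoma cells harbouring a luciferase neomycin HCV replicon reporter; luciferase luminescence as measure of HCV replicon replication; test concentration not given here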
[13] = target: Left-right determination factor 2 (Homo sapiens) (UniProt O00292); assay: small molecules binding LEFTY2 protein – biochemical, small-molecule microarray, 635 nm fluorescence scan, primary screen (AID 1110); conditions: higher = more signal
[14] = target: Calmodulin-1 (Homo sapiens) (UniProt P0DP23); assay: small molecules binding calmodulin-1 with EGTA – biochemical, small-molecule microarray, Cy5-labelled CALM1, profiling panel (AID 1111); conditions: Cy5-CALM1 binding fluorescence, higher = more signal;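 note: labelled calmodulin applied in Tris saline Tween buffer holding calcium plus EGTA and DTT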
[15] = target: Calmodulin-1 (Homo sapiens) (UniProt P0DP23); assay: small molecules binding Ca-loaded calmodulin-1 – biochemical, small-molecule microarray, Cy5-labelled CALM1, plus calcium, artefact control for SMM control-protein annotation, profiling panel (AID 1112); conditions: Cy5-CALM1 binding fluorescence, higher = more signal;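 note: score merges spot fluorescence with signal to noise from triplicate slides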
[16] = probe aWnt5a binding to arrayed compounds – biochemical, biotinylated probe, 635/667 nm fluorescence, primary screen (AID 1113); conditions: small-molecule microarray, higher = more signal;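 note: score merges 667 nm fluorescence intensity with signal-to-noise per printed feature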
[17] = probe aShh binding to arrayed compounds – biochemical, biotinylated probe, 635/667 nm fluorescence, primary screen (AID 1114); conditions: small-molecule microarray, higher = more signal;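 note: probe is biotin-labelled aShh protein from a stem cell growth factor screen; measures binding of labelled protein to compounds printed on the slide; score merges feature fluorescence at 667 nm with signal-to-noise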
[18] = probe aNog binding to arrayed compounds – biochemical, biotinylated probe, 635/667 nm fluorescence, primary screen (AID 1115); conditions: small-molecule microarray, higher = more signal;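 note: probe is biotinylated aNog protein used at 0.15 µg/mL for 1 h at 4 C; z-score combines 667 nm fluorescence of each spot with its signal to noise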
[19] = target: Torsin-1A-interacting protein 1 (Homo sapiens) (UniProt Q5JTV8); assay: compound microarray binding of lysate hLAP1 – cell lysate, small-molecule microarray, COS7 lysate, 635/667 nm fluorescence, primary screen (AID 1116); conditions: 635 nm fluorescence, higher = more signal
[20] = target: Alpha-bungarotoxin (Bungarus multicinctus) (UniProt P60615); assay: compounds binding labelled alpha-BTX control protein – biochemical, small-molecule microarray, Alexa647 label, 635/667 nm fluorescence, artefact control for SMM control protein annotation, profiling panel (AID 1117); conditions: alpha-BTX-A647 binding fluorescence, higher = more signal
Chain of Alpha-bungarotoxin (Bungarus multicinctus) (P60615 whole entry, looked up): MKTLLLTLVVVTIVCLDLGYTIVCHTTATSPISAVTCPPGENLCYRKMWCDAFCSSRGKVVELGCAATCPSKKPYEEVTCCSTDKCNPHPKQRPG

Chain of Left-right determination factor 2 (Homo sapiens) (O00292 whole entry, looked up): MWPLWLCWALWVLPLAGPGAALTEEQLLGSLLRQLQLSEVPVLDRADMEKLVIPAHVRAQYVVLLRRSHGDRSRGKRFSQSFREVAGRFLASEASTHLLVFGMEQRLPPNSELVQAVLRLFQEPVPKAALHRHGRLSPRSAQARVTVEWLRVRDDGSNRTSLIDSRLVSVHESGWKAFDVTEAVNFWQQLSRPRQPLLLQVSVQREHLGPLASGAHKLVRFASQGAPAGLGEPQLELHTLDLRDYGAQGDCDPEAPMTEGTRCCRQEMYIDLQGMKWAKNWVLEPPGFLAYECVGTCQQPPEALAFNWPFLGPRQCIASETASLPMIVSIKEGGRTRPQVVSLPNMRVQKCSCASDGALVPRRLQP
Chain of Epidermal growth factor receptor (Homo sapiens) (P00533 whole entry, looked up): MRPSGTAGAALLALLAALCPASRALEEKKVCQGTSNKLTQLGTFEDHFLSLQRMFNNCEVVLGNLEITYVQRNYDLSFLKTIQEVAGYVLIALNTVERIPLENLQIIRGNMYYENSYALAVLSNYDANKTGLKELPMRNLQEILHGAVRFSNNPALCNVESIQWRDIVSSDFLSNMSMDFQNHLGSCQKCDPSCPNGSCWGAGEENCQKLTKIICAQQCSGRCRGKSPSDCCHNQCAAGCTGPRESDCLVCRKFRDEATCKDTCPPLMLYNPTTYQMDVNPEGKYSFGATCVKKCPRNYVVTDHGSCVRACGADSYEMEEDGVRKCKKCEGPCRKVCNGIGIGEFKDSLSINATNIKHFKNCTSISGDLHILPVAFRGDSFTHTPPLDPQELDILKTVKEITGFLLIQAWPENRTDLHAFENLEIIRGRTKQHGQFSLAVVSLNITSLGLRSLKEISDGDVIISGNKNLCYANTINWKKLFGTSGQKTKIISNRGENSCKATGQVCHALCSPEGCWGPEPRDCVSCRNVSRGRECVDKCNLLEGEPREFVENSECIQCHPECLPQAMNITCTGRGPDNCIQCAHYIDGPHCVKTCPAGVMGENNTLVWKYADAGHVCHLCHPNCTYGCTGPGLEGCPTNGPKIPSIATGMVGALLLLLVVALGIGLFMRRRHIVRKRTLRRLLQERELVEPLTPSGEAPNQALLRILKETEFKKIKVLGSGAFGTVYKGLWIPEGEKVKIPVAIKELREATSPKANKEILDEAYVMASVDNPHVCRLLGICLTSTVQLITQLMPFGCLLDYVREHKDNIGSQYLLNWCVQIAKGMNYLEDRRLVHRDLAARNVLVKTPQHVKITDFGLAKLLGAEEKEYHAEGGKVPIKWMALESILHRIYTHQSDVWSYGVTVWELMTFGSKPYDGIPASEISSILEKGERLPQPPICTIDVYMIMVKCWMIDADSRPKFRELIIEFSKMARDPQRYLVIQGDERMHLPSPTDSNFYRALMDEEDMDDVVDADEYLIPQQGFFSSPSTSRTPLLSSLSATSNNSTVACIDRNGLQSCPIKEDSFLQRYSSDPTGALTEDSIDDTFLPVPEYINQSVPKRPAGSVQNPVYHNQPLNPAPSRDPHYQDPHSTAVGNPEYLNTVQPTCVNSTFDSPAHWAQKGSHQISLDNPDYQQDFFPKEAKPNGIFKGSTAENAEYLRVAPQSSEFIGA
Chain of Follistatin-related protein 3 (Homo sapiens) (O95633 whole entry, looked up): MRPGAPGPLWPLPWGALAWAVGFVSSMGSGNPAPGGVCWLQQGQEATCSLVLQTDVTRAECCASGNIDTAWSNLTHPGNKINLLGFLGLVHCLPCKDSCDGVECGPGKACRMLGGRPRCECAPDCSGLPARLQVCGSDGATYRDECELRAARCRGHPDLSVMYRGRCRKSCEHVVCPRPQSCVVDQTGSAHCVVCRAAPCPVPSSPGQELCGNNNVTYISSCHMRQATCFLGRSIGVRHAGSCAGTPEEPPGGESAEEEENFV
Chain of Torsin-1A-interacting protein 1 (Homo sapiens) (Q5JTV8 whole entry, looked up): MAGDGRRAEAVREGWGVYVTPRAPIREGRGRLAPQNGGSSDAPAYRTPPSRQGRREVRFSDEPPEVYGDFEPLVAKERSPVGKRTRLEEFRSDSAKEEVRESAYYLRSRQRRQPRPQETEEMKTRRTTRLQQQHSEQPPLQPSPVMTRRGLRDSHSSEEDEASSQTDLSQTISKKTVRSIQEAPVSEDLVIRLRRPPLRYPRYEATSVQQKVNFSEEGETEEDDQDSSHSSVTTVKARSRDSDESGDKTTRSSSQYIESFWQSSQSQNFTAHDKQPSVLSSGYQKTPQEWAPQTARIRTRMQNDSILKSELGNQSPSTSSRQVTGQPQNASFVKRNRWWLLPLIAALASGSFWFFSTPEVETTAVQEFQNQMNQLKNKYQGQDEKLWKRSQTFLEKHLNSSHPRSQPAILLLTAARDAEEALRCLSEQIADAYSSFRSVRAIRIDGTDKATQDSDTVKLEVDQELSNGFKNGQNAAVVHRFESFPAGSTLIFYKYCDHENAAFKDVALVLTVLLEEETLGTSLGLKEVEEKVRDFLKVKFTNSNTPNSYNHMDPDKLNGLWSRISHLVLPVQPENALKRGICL
Chain of Fibroblast growth factor 10 (Homo sapiens) (O15520 whole entry, looked up): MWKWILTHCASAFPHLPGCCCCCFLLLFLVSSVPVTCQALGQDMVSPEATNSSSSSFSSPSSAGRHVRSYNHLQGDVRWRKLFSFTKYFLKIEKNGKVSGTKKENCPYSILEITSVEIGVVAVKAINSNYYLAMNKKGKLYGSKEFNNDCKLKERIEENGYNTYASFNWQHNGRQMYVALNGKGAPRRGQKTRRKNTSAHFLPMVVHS
Chain of Dickkopf-related protein 1 (Homo sapiens) (O94907 whole entry, looked up): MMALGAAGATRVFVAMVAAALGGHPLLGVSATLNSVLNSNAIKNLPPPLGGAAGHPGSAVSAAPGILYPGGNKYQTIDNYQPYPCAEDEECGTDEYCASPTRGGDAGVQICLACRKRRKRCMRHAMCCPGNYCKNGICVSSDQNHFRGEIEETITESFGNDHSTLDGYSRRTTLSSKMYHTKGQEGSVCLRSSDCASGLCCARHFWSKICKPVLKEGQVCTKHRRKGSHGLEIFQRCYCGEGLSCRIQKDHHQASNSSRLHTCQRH

Compound | composite z-score [1] | composite z-score [2] | composite z-score [3] | z-score [4] | composite z-score [5] | composite z-score [6] | composite z-score [7] | composite z-score [8] | composite z-score [9] | composite z-score [10] | composite z-score [11] | z-score [12] | composite z-score [13] | composite z-score [14] | composite z-score [15] | composite z-score [16] | composite z-score [17] | composite z-score [18] | composite z-score [19] | composite z-score [20]
CC(C)=CCCC(C)=CCON=C1C[C@@H](O)[C@@H](O)[C@@H]2[C@@H]3C(=O)N(Cc4ccccc4)C(=O)[C@@H]3CC[C@@H]12 | 0.786 | -0.382 | -1.12 | -0.216 (inactive) | 1.14 | 0.279 | 0.696 | 0.955 | 1.04 | 1.09 | 0.209 | 0.45 | 1.08 | -0.488 | -1.32 | -0.154 | -0.214 | -0.0709 | 0.712 | 0.398
C#CCCCON=C1C[C@@H](O)[C@@H](O)[C@@H]2[C@@H]3C(=O)N(c4ccc(F)cc4F)C(=O)[C@@H]3CC[C@@H]12 | 0.191 | -0.19 | -0.71 | 0.0714 (inactive) | -0.0402 | 0.225 | 0.259 | 0.218 | 0.302 | -0.263 | 0.184 | 0.296 | 0.321 | -0.212 | -0.813 | -0.197 | -0.179 | 0.14 | 0.36 | 0.155
CC(=O)OC[C@H]1O[C@@H](ON=C(C)CCN2CCCc3nc(C)c(C)cc32)[C@H](OC(C)=O)[C@@H](OC(C)=O)[C@@H]1OC(C)=O | 0.541 | -0.132 | -0.638 | -0.548 (inactive) | 1.03 | 1.29 | 0.804 | 1.26 | 0.855 | -0.263 | 1.38 | -1.14 | 0.737 | 0.113 | -0.743 | -0.117 | -0.167 | 0.0401 | 0.466 | 0.0927
COc1ccc(O[C@H]2C=C[C@@H](c3ccccc3)O[C@@H]2CON=CC[C@@H]2C=C[C@H](OC(C)=O)[C@@H](COC(C)=O)O2)cc1 | 0.277 | -0.229 | 0.0216 | 0.731 (inactive) | -0.0104 | -0.603 | 0.238 | 0.128 | 0.105 | 0.606 | -0.332 | -0.821 | 0.425 | -0.169 | -0.282 | -0.145 | -0.221 | -0.083 | 0.28 | -0.0924
COC(=O)CC=C[C@@H](C)[C@@H]1C=C[C@H](O)[C@@H](CO)O1 | 0.146 | -0.0367 | -0.48 | -0.593 (inactive) | 0.666 | 0.753 | 0.369 | 0.559 | 1.15 | 0.165 | 0.0429 | -0.0733 | 0.43 | 0.367 | -0.818 | -0.154 | 0.647 | -0.546 | 0.297 | -0.139
CCOC(=O)[C@H](Cc1ccccc1)NC(=O)CCC1CC(OC(=O)NCc2cccc3ccccc23)CC2(CCCC(COC(=O)NCCC(C)C)O2)O1 (stereo not given in full) | 0.12 | -0.295 | -0.206 | -1.74 (inactive) | 0.143 | -0.448 | -0.135 | 0.133 | -0.096 | 0.388 | -2.01 | -0.134 | 0.215 | 0.56 | -0.29 | -0.13 | 0.0141 | -0.372 | -0.0831 | 1.09
CO[C@H]1COC(=O)[C@@H]2CCCN2C(=O)CC=C[C@@H](C)[C@H](OC)COC(=O)[C@@H](OCc2ccccc2)C=C[C@@H]1C | 0.695 | -0.665 | -1.24 | -1.63 (inactive) | 0.163 | 0.484 | 0.547 | 0.907 | 1.75 | 1.58 | -0.556 | -0.389 | 1.04 | -0.584 | -1.15 | -0.0882 | -0.2 | -0.408 | 0.0642 | -0.178
CC(C)(C)N1C(=O)[C@H]2[C@H]3[C@H](O)[C@H](O)CC(=NOCc4ccccc4)[C@H]3CC[C@H]2C1=O | 0.0828 | 0.989 | 1.36 | 0.453 (inactive) | 0.0277 | -0.399 | -0.376 | -0.663 | -0.551 | 0.251 | -0.397 | 0.561 | -0.0786 | 0.157 | -0.272 | -0.0125 | -0.154 | 0.299 | 0.185 | 1.28
CCOC(=O)[C@H](CC(C)C)NC(=O)CCC1CC(OC(=O)NCc2ccc3c(c2)OCO3)CC2(CCCC(COC(=O)NCCCN3CCCC3=O)O2)O1 (stereo not given in full) | 0.929 | -0.0602 | -0.568 | -0.719 (inactive) | 0.783 | 0.805 | 0.414 | 0.734 | 0.509 | -0.0813 | 1.26 | -0.584 | 0.563 | 0.542 | -0.348 | -0.0519 | -0.0073 | -0.158 | 0.0469 | 0.758
CCN1C(=O)[C@H]2[C@H]3[C@H](O)[C@H](O)CC(=NO[C@@H](C)c4cn([C@H](CO)Cc5ccccc5)nn4)[C@@H]3CC[C@H]2C1=O | 0.774 | 0.262 | -0.426 | 0.358 (inactive) | 0.792 | 0.92 | 0.182 | 1.14 | 0.692 | -1.1 | 0.696 | -0.262 | 0.636 | 0.711 | -0.209 | -0.0403 | -0.206 | 0.111 | -0.117 | 0.889
CCOC(=O)[C@H](CC(C)C)NC(=O)CCC1CC(OC(=O)NCc2ccc3c(c2)OCO3)CC2(CCCC(COC(=O)NCC(c3ccccc3)c3ccccc3)O2)O1 (stereo not given in full) | 0.517 | -0.445 | -0.491 | 0.907 (inactive) | 0.685 | 0.206 | -0.519 | 0.503 | 0.0925 | 0.155 | 0.506 | -0.0319 | 0.426 | -0.378 | -0.443 | -0.169 | -0.262 | -0.137 | 0.126 | 0.443
O=C1C[C@@H](O)[C@@H](O)[C@@H]2[C@@H]3C(=O)N(Cc4ccc5c(c4)OCO5)C(=O)[C@@H]3CC[C@H]12 | 0.063 | -0.312 | -0.406 | 1.03 (inactive) | 0.309 | 0.7 | 0.368 | 0.703 | 0.593 | 0.128 | 0.508 | -0.194 | 0.632 | -0.0373 | -0.646 | -0.208 | 0.0121 | -0.0502 | 0.346 | -0.109
CCO[C@H](c1cc(OC)cc([N+](=O)[O-])c1OC)[C@H](C)C=CCC(=O)OC | 0.54 | -0.295 | -0.776 | 0.402 (inactive) | 0.0681 | 0.117 | 0.147 | 0.385 | 0.505 | 0.0666 | -0.679 | 0.265 | 0.46 | -0.432 | -1.36 | -0.248 | -0.214 | -0.0278 | 0.11 | -0.0356
CCCCC#C[C@@H]1C=C[C@H](OC(C)=O)[C@@H](COC(C)=O)O1 | 0.483 | -0.228 | -0.595 | 1.07 (inactive) | 0.46 | 0.244 | 0.137 | 0.44 | 0.124 | 0.589 | 0.713 | -2.47 | 0.579 | 0.349 | -0.0635 | -0.118 | -0.221 | -0.285 | 0.339 | 0.217
CCc1cc2c(nc1CC)CCN(CCC(C)=NOC[C@H]1O[C@H](c3ccccc3)C=C[C@@H]1Oc1ccc(OC)cc1)C2 | 0.507 | 0.46 | 0.0691 | -1.47 (inactive) | -0.344 | -0.26 | -0.0924 | -0.0668 | -0.159 | 0.813 | 0.371 | -3.16 | -0.0061 | -0.112 | 0.366 | -0.0944 | 0.0639 | -0.0065 | 0.76 | 0.292
